# In PubChem BioAssay (NCATS):
# Values joined by “and” are separate entries in the source; they are usually repeats but may differ in a detail not shown here. Equal entries are not always repeated. Inconclusive results are not listed. Where a call stands in place of a potency, no number is given. A number with no mark means an inactive call. Active and inactive are the calls of the source. Calls come from the whole dose curve; as a rule, active = well fitted curve in the direction sought with a large enough effect; inconclusive = small, poorly fitted or top-dose-only effect, or another doubt; inactive = no such curve, though single readings can be large; an effect the other way counts as inactive or inconclusive.
# Key:
# [1] = target: Cytochrome P450 3A7 (Homo sapiens) (UniProt P24462); experiment: Cytochrome P450 family 3 subfamily A member 7 (CYP3A7) small molecule antagonists: luciferase biochemical qHTS assay (AID 1963596); note: nearly all actives have a fitted effect of over 40% in size; note: potency is the fitted concentration of half-maximal effect
# How it was run: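 In this luminescent screen, enzyme and proluciferin substrate meet test compound for 10 min before NADPH regeneration solution drives a 1 h room-temperature reaction; detection reagent halts turnover and luminescence is read 20 min later.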
# [2] = Viability qHTS for spleen associated tyrosine kinase inhibitor (SYKi) naive MV4-11 cells (AID 1963823); note: nearly all actives have a fitted effect of over 40% in size; note: potency is the fitted concentration of half-maximal effect
# How it was run: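 Read-out: CellTiter-Glo luminescence. Exposure: 72 hr, 37 C, 5% CO2, 95% humidity. Cells: MV4-11 without SYK inhibitor history, 500/well, qHTS format.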
# [3] = Quantitative highthroughput screen to assess conditional lethalithy of P12 Ichikawa cells grown in Human Plasma-Like Medium with dialyzed fetal bovine serum (HPLM+ds) (AID 1963879); conditions: Potency: viability; note: potency is the fitted concentration of half-maximal effect; nearly all actives have a fitted effect of over 35% in size
# How it was run: (§1)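 Each medium arm—HPLM with 10% dialyzed FBS, or RPMI1640 with 5 mM glucose and 10% untreated or dialyzed FBS—was screened against an 11-point, 3-fold compound titration for 48 h at 37 °C, with CellTiter-Glo luminescence as endpoint.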
# [4] = Quantitative highthroughput screen to assess conditional lethalithy of P12 Ichikawa cells grown in RPMI1640 with untreated serum (RPMI+s) (AID 1963881); conditions: Potency: viability; note: potency is the fitted concentration of half-maximal effect; nearly all actives have a fitted effect of over 35% in size
# How it was run: as §1
# [5] = Quantitative highthroughput screen to assess conditional lethalithy of SEM cells grown in RPMI1640 with unreated serum (RPMI+s) (AID 1963883); note: nearly all actives have a fitted effect of over 35% in size; note: potency is the fitted concentration of half-maximal effect
# How it was run: as §1
# [6] = Cellular viability qHTS for adrenocortical cancer (ACC) cell line SW-13 (AID 1963989); conditions: SW-13 ACC cells viability, CellTiter-Glo, 48 h; activity (max response): active compounds read low; note: nearly all actives have a fitted effect of over 65% in size; note: potency is the fitted concentration of half-maximal effect;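 for activity (max response): cells grown in serum-free medium with ITS supplement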
# How it was run: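 Here, serum-free SW-13 cultures were dosed up to 46 uM. Following 48 h, ATP-dependent luminescence (CellTiter-Glo) reported viable cells, and logistic modeling produced IC50 values.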
# [7] = Cellular viability qHTS for adrenocortical cancer (ACC) cell line NCI-H295R (AID 1963990); note: nearly all actives have a fitted effect of over 60% in size; note: potency is the fitted concentration of half-maximal effect
# How it was run: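 Viability of NCI-H295R after 48 h of treatment (final up to 46 uM) measured through cellular ATP luminescence.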
# [8] = Quantitative highthroughput screen to assess conditional lethalithy of P12 Ichikawa cells grown in RPMI1640 with dialyzed fetal bovine serum (RPMI+ds) (AID 1963880); conditions: Potency: P12-Ichikawa viability; note: potency is the fitted concentration of half-maximal effect; nearly all actives have a fitted effect of over 35% in size
# How it was run: as §1
# [9] = Quantitative highthroughput screen to assess conditional lethalithy of SEM cells grown in Human Plasma-Like Medium with dialyzed fetal bovine serum (HPLM+ds) (AID 1963882); note: nearly all actives have a fitted effect of over 35% in size; note: potency is the fitted concentration of half-maximal effect; for Viability: series mostly up to about 46 µM
# How it was run: as §1
# [10] = Quantitative highthroughput screen to assess conditional lethalithy of NOMO1 cells grown in Human Plasma-Like Medium with dialyzed fetal bovine serum (HPLM+ds) (AID 1963878)
# How it was run: as §1
# [11] = Quantitative highthroughput screen to assess conditional lethalithy of SEM cells grown in RPMI1640 with dialyzed fetal bovine serum (RPMI+ds) (AID 1963884)
# How it was run: as §1
# Sequence of Cytochrome P450 3A7 (Homo sapiens) (P24462 whole entry, looked up): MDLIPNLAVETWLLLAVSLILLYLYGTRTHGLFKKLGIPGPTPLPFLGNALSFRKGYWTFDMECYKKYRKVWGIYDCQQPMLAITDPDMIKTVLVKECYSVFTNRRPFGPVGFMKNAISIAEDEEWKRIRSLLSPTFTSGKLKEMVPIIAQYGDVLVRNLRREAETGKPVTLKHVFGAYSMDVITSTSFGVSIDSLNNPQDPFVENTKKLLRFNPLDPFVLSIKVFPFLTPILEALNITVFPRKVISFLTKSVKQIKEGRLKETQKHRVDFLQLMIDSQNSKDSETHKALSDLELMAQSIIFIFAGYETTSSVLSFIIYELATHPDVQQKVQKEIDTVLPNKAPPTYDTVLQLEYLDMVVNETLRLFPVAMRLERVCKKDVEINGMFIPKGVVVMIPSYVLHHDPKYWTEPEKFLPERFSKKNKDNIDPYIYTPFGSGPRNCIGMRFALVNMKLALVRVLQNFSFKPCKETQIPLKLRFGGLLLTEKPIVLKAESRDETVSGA
compound,measurement,setting,value
CCCOc1ccc2nc(NC(=O)OC)[nH]c2c1,Potency,[1],inactive
same,Potency,[2],263 nM (active)
same,Potency,[3],41.8 nM (active)
same,Potency,[4],41.8 nM (active)
same,Potency,[5],14.8 nM (active)
same,Potency,[6],251 nM (active)
same,Potency,[7],355 nM (active)
CC(=O)N[C@@H](CCC(N)=O)C(=O)O,Potency,[1],inactive
same,Potency,[2],inactive
same,activity (max response),[6],11.4%
same,Potency,[7],inactive
CN(C)CCOC(=O)C(c1ccccc1)C1(O)CCCC1 (stereo not drawn),Potency,[1],inactive
same,Potency,[2],inactive
same,activity (max response),[6],6.08%
Nc1nc2ncc(CNc3ccc(C(=O)N[C@@H](CCC(=O)O)C(=O)O)cc3)nc2c(=O)[nH]1,Potency,[1],inactive
same,Potency,[2],inactive
same,activity (max response),[6],12.3%
CC1(C)O[C@@H]2[C@@H](CO[C@@]3(COS(N)(=O)=O)OC(C)(C)O[C@@H]23)O1,Potency,[1],inactive
same,Potency,[2],inactive
same,activity (max response),[6],9.55%
same,Potency,[7],inactive
O=c1[nH]cnc2c1ncn2[C@H]1CC[C@@H](CO)O1,Potency,[1],inactive
same,Potency,[2],inactive
same,Potency,[8],16600 nM (active)
same,Potency,[9],18700 nM (active)
same,activity (max response),[6],1.58%
same,Potency,[7],inactive
CC(N)C12CC3CC(CC(C3)C1)C2 (stereo not drawn),Potency,[1],inactive
same,Potency,[2],inactive
same,Potency,[10],10500 nM (active)
same,Potency,[9],inactive
same,Potency,[5],inactive
same,Potency,[11],inactive
same,activity (max response),[6],-5.6% and -7.27%
same,Potency,[7],inactive
CN(C)CCN(Cc1ccccc1)c1ccccn1,Potency,[1],6920 nM (active)
same,Potency,[2],inactive
same,activity (max response),[6],-3.06%
C=CCc1ccccc1OCC(O)CNC(C)C (stereo not drawn),Potency,[1],inactive
same,Potency,[2],inactive
same,activity (max response),[6],1.07%
Cc1c(Nc2ncccc2C(=O)O)cccc1C(F)(F)F,Potency,[1],inactive
same,Potency,[2],inactive
same,activity (max response),[6],-9.06%
N[C@H]1C(O)O[C@H](CO)[C@@H](O)[C@@H]1O (stereo partly drawn),Potency,[1],inactive
same,Potency,[2],inactive
same,activity (max response),[6],-3.76%
same,Potency,[7],inactive
